Assay [1] in a line: ATG_CRE_CIS: Attagene CIS-FACTORIAL HepG2 Assay for human cAMP Responsive Element (CRE) binding protein 3 (AID 2282926). The following applies: HepG2 CRE cis-reporter, Attagene multiplexed mRNA; actives raise or lower the signal. Put shortly: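 Induced reporter mRNA from a CRE cis element, measured in HepG2 among many multiplexed units at 24 h. Detection used RT-PCR plus capillary electrophoresis of fluorescent fragments; DMSO served as negative control.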

The target of assay [2] is CCAAT/enhancer-binding protein beta (Homo sapiens) (UniProt P17676). The experiment in a line: ATG_C_EBP_CIS: Attagene CIS-FACTORIAL HepG2 Assay for human CCAAT/Enhancer Binding Protein (C/EBP) beta (AID 2282927). The following applies: HepG2 Attagene cis-factorial transcription factor reporter; actives raise or lower the signal. Put shortly: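 Changes in reporter mRNA, rather than exogenous chimeric receptor activity, reflect native C/EBP signalling in transfected HepG2 cells dosed for 24 h; transcripts are detected by RT-PCR and capillary electrophoresis.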
Chain of CCAAT/enhancer-binding protein beta (Homo sapiens) (P17676 whole entry, looked up): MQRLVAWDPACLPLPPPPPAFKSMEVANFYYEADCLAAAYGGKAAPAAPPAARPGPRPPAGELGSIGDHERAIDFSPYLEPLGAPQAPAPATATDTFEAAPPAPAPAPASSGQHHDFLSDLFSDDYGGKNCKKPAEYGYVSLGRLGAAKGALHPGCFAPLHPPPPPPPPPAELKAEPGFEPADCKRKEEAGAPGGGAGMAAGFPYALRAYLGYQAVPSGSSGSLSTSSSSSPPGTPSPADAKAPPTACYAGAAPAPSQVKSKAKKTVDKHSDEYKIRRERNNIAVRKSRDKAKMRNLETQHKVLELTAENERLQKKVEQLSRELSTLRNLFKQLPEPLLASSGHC

A short description of assay [3]: ATG_CMV_CIS: Attagene CIS-FACTORIAL HepG2 Assay for human CMV (Internal Marker) (AID 2282928).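 Further: endpoint acts as a background internal control marker rather than a target.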 To be noted: HepG2 CMV promoter reporter, transcription factor profiling; actives raise or lower the signal. Put shortly: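 Readout: fluorescent reporter cDNA fragments separated by capillary electrophoresis after RT-PCR and HpaI cut. Cells: HepG2 carrying transfected cis-promoter reporter constructs, dosed 24 h. Endpoint serves as background internal-marker control, fit bidirectionally versus DMSO.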

A short description of assay [4]: ATG_DR4_LXR_CIS: Attagene CIS-FACTORIAL HepG2 Assay for human Liver X Receptor (LXR), DR4 submotif (AID 2282929). To be noted: HepG2 Attagene DR4 cis-reporter, mRNA transcription; actives raise or lower the signal. The essentials:
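Cells were transfected with multiple reporter transcription units, exposed to chemicals for 24 hours, then lysed for RNA. Reporter mRNA induction was measured by RT-PCR with capillary electrophoresis detection and fitted in both directions relative to DMSO.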

In assay [5] the target is Aryl hydrocarbon receptor (Homo sapiens) (UniProt P35869). As to the kind of experiment: ATG_Ahr_CIS: Attagene CIS-FACTORIAL HepG2 Assay for human Aryl Hydrocarbon Receptor (Ahr) (AID 2282930). To be noted: HepG2 AhR cis-factorial reporter transcription; actives raise or lower the signal. The essentials: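 HepG2, transient MRTU (cis) transfection, 24 h exposure. RNA → cDNA → PCR → 6-FAM primer extension → HpaI 2 h 37 C → CE. Fit: bidirectional, DMSO baseline.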
Chain of Aryl hydrocarbon receptor (Homo sapiens) (P35869 whole entry, looked up): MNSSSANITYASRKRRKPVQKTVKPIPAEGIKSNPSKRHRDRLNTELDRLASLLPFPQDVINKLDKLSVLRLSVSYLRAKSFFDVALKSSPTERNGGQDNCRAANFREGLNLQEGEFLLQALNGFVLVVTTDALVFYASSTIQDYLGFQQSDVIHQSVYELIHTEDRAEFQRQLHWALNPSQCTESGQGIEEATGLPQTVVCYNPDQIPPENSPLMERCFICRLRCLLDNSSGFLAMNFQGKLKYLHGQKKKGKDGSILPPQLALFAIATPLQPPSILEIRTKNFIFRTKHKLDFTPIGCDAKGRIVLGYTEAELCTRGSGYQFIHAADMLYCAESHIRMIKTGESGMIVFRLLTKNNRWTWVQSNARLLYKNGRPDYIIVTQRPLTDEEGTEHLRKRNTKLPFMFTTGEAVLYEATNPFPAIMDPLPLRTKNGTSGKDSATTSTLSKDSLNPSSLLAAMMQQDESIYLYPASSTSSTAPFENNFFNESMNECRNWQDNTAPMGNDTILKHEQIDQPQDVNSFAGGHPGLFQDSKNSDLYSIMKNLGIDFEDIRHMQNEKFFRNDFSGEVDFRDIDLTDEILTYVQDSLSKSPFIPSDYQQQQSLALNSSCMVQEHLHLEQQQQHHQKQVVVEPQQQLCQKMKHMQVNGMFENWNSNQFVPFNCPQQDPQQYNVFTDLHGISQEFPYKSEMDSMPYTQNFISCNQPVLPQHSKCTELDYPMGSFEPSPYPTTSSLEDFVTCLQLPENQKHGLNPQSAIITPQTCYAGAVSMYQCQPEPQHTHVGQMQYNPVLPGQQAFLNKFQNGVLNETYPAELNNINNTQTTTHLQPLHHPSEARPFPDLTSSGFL

Assay [6] is described as follows: ATG_AP_1_CIS: Attagene CIS-FACTORIAL HepG2 Assay for human Activator Protein 1 (AP-1) (AID 2282931). To be noted: HepG2 Attagene cis-factorial AP-1 reporter mRNA; actives raise or lower the signal. The essentials: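 Endogenous transcription-factor activity in human HepG2 liver cells is read through a cis-promoter reporter transcript, sampled 24 h after dosing. Detection uses RT-PCR with capillary electrophoresis; values come from bidirectional fitting relative to DMSO.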

Assay [7] can be described thus: ATG_AP_2_CIS: Attagene CIS-FACTORIAL HepG2 Assay for human Activator Protein 2 (AP-2) (AID 2282932). To be noted: HepG2 AP-2 cis-reporter, Attagene transcription factor profiling; actives raise or lower the signal. Put shortly:
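Transiently transfected HepG2 cells are exposed to chemical for 24 h. Reporter transcripts are then measured as fluorescence following RT-PCR and capillary separation, and gain- or loss-of-signal is fitted relative to DMSO.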

In assay [8] the target is Retinoic acid receptor alpha (Homo sapiens) (UniProt P10276). The experiment in a line: ATG_DR5_RAR_CIS: Attagene CIS-FACTORIAL HepG2 Assay for human Retinoic Acid Receptor Alpha (RARE), DR5 submotif (AID 2282934). To be noted: HepG2 Attagene cis-factorial RARE DR5 reporter, mRNA; actives raise or lower the signal. The essentials:
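HepG2, transient cis-reporter transfection, 24 h exposure. mRNA readout: RT-PCR, FAM label, HpaI cut, capillary electrophoresis. DMSO baseline, gain/loss fitting.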

The target in assay [9] is Transcription factor E2F1 (Homo sapiens) (UniProt Q01094). As to the kind of experiment: ATG_E2F_CIS: Attagene CIS-FACTORIAL HepG2 Assay for human E2F Transcription Factor 1 (AID 2282935). To be noted: HepG2 Attagene cis-reporter, E2F reporter RNA transcripts; actives raise or lower the signal. The essentials:
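Fluorescent RT-PCR products, digested with HpaI for 2 h at 37 C, are separated by capillary electrophoresis. Source RNA comes from transfected HepG2 cultures treated for 24 h.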

Assay [10] can be described thus: ATG_E_Box_CIS: Attagene CIS-FACTORIAL HepG2 Assay for human Enhancer Box (E-box) (AID 2282936). The following applies: HepG2 E-box cis-reporter transcription, actives raise or lower the signal. The essentials:
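Fluorescent reporter fragments separated by capillary electrophoresis gave the signal; mRNA came from HepG2 cells transfected with cis-element reporters and treated 24 h. Curves fitted bidirectionally relative to DMSO controls.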

The nature of assay [11]: ATG_M_61_CIS: Attagene CIS-FACTORIAL HepG2 Assay for M61 Transcription Factor (Internal Marker) (AID 2282937). The following applies: HepG2 Attagene CIS-FACTORIAL M61 internal marker reporter; actives raise or lower the signal. Put shortly: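 Cells were transfected with reporter units under cis-regulatory promoters, treated with chemicals for 24 h, then lysed for RNA. Reporter transcripts were quantified by RT-PCR and capillary electrophoresis, and activity was fitted bidirectionally against DMSO.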

Assay [12] can be described thus: ATG_M_19_CIS: Attagene CIS-FACTORIAL HepG2 Assay for M19 Transcription Factor (Internal Marker) (AID 2282939). The following applies: HepG2 Attagene CIS-FACTORIAL M19 internal marker reporter; actives raise or lower the signal. The essentials: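 Chemical-treated HepG2 (24 h) with MRTU constructs; reporter transcripts detected by fluorescent RT-PCR fragment analysis on capillary electrophoresis. Internal background marker, DMSO as baseline.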

Assay [13] in a line: ATG_ERE_CIS: Attagene CIS-FACTORIAL HepG2 Assay for Estrogen Response Element (ERE) (AID 2282940). The following applies: HepG2 ERE cis-reporter, Attagene RNA transcript; actives raise or lower the signal. The essentials:
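Human liver cells (HepG2) bearing transiently transfected, promoter-regulated reporter units were exposed 24 h. Reporter mRNA induction was detected by capillary electrophoresis of labelled RT-PCR products and fitted bidirectionally to DMSO.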

Assay [14] in a line: ATG_Ets_CIS: Attagene CIS-FACTORIAL HepG2 Assay for human Erythroblast Transformation Specific (ETS) (AID 2282941). To be noted: HepG2 ETS cis-reporter transcription, actives raise or lower the signal. The essentials:
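RT-PCR/capillary electrophoresis fluorescence read-out of reporter mRNA; HepG2 transient multi-reporter transfection; 24 h compound exposure; gain or loss of signal fitted bidirectionally relative to DMSO.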

For assay [15], the target named is Hepatocyte nuclear factor 3-beta (Homo sapiens) (UniProt Q9Y261). As to the kind of experiment: ATG_FoxA2_CIS: Attagene CIS-FACTORIAL HepG2 Assay for human Forkhead box A2 (FOXA2) (AID 2282942). To be noted: HepG2 cis-reporter transcription factor activity, 24 h; actives raise or lower the signal. Put shortly:
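Endogenous transcription factor activity was read in HepG2 cells carrying transiently transfected cis-promoter reporter units. After 24 h dosing, reporter mRNA was quantified by RT-PCR and capillary electrophoresis, and values fitted bidirectionally versus DMSO.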

Assay [16] in a line: ATG_FoxO_CIS: Attagene CIS-FACTORIAL HepG2 Assay for human Forkhead box O (FoxO) (AID 2282943). To be noted: HepG2 Attagene cis-reporter, FoxO element, mRNA; actives raise or lower the signal. The essentials: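 Human hepatoma HepG2 cells carry transiently introduced reporter transcription units controlled by cis promoter elements. Chemical treatment lasted 24 h, and mRNA signal was compared with DMSO.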

Assay [17] can be described thus: ATG_GATA_CIS: Attagene CIS-FACTORIAL HepG2 Assay for human GATA Binding Protein (AID 2282944). The following applies: HepG2 GATA cis-element reporter, Attagene multiplex mRNA; actives raise or lower the signal. Put shortly: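 Transfected cis-reporter HepG2 cells were treated with chemicals for 24 hours. Total RNA was then converted to cDNA, amplified with reporter-specific primers and analysed by fluorescent capillary electrophoresis, using DMSO-treated wells as baseline.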

The nature of assay [18]: ATG_GLI_CIS: Attagene CIS-FACTORIAL HepG2 Assay for human Zinc Finger Protein GLI1 (AID 2282945). To be noted: HepG2, Attagene cis-factorial reporter mRNA, GLI element; actives raise or lower the signal. Put shortly:
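Bidirectional curve fits relative to DMSO, using reporter mRNA levels from RT-PCR plus capillary electrophoresis. Cells were HepG2 transiently carrying cis-regulated reporter constructs, harvested 24 h after dosing.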

Assay [19] can be described thus: ATG_BRE_CIS: Attagene CIS-FACTORIAL HepG2 Assay for human Bone Morphogenetic Protein (BMP) Response Element (BRE) (AID 2282933). To be noted: HepG2 BMP response element reporter, Attagene transcription factor profiling; actives raise or lower the signal. Put shortly:
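A HepG2 multiplex reporter system measured inducible reporter mRNA 24 h post-dosing. Detection: RT-PCR, 6-FAM primer extension, HpaI digestion, capillary electrophoresis. Activity fitted bidirectionally relative to DMSO.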

Assay [20] is described as follows: ATG_EGR_CIS: Attagene CIS-FACTORIAL HepG2 Assay for human Early Growth Response 1 (EGR1) (AID 2282938). The following applies: HepG2 Attagene CIS-FACTORIAL EGR reporter mRNA; actives raise or lower the signal. The essentials:
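Endogenous TF activity in HepG2 liver cells was gauged through cis-promoter reporter constructs transiently transfected. After 24 h dosing, reporter mRNA was quantified by RT-PCR and capillary electrophoresis, and curves fitted in both directions versus DMSO.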

Calls of active or inactive are those of the source. How the source made its calls: active means hit-call score of the fitted dose curve at least 0.9, where 1 is the maximum; inactive means score below 0.9.

Here are results for eight molecules from PubChem BioAssay (EPA / NIEHS).

Broadly, the AC50 is the concentration giving half of the maximal activity seen.

Chain of Transcription factor E2F1 (Homo sapiens) (Q01094 whole entry, looked up): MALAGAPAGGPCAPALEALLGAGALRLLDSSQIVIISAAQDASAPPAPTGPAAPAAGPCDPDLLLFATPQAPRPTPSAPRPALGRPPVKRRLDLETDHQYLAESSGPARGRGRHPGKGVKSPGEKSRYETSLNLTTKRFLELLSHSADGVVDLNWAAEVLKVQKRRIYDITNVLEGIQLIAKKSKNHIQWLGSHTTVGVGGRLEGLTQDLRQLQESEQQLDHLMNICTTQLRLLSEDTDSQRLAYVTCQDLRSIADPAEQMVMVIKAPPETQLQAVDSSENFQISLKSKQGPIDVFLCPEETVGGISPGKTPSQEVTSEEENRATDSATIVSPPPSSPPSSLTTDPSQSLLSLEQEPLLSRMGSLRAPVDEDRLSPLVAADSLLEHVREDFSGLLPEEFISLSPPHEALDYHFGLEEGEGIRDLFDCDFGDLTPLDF
Chain of Retinoic acid receptor alpha (Homo sapiens) (P10276 whole entry, looked up): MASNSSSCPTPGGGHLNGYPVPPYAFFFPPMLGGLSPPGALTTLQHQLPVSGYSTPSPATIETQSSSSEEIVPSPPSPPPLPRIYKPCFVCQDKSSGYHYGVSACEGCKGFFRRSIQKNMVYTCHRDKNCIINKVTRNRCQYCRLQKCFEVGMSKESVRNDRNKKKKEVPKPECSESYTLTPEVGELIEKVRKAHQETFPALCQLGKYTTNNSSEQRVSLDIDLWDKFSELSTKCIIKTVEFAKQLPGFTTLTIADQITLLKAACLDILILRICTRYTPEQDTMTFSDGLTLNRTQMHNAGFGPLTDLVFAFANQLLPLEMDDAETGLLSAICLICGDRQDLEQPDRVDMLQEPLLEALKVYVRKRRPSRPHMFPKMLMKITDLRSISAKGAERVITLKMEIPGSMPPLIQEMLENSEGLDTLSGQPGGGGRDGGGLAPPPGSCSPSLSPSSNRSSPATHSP
Chain of Hepatocyte nuclear factor 3-beta (Homo sapiens) (Q9Y261 whole entry, looked up): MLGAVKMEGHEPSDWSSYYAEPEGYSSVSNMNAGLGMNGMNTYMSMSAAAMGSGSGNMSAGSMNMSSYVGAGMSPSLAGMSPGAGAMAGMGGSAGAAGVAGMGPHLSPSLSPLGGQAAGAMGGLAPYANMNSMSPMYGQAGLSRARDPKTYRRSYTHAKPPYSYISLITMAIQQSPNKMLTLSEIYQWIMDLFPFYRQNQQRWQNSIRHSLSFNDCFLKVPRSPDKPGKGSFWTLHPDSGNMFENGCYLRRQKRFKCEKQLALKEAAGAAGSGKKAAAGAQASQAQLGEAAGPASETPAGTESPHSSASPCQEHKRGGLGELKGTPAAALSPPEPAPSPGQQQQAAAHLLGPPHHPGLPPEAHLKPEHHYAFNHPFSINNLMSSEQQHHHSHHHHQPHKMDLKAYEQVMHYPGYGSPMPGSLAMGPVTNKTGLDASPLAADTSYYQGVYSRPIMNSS

For the molecule `Nc1ccc(Oc2ccc(N)c(N)c2)cc1`, the outcome in assay [1], in [2], in assay [4], in [5], in [6] and in assay [7] was inactive. The call in [8], in assay [9], in assay [10], in assay [11], in [12] and in [13] was inactive. For the same molecule, the call in [14], in assay [15], in assay [16], in assay [17] and in assay [18] was inactive. Besides, the AC50 in assay [3] is 85.5 µM (active).
As to `CC1=CC[C@H](C(C)C)C=C1`, the call in assay [1], in [2], in assay [3], in assay [4], in [5] and in assay [6] was inactive. In addition, the result in assay [7], in [19], in assay [9], in assay [10], in [11] and in assay [20] was inactive. Further, the call in [12], in [13], in assay [14], in [16], in assay [17] and in [18] was inactive.
Take `CC1(C)O[C@@H]2C[C@H]3[C@@H]4C[C@H](F)C5=CC(=O)CC[C@]5(C)[C@H]4[C@@H](O)C[C@]3(C)[C@]2(C(=O)CO)O1`: the molecule was classed as inactive in assay [1], in [2], in [3], in [4], in [5] and in [6]. Further, the molecule was called inactive in [7], in [19], in assay [9], in assay [10], in [11] and in assay [20]. Moreover, the outcome in assay [12], in assay [13], in assay [15], in assay [17] and in assay [18] was inactive.
Consider `Cc1ccccc1C`, for which the outcome in [1], in assay [2], in assay [3], in assay [4], in [5] and in assay [6] was inactive. Moreover, the molecule was called inactive in assay [7], in assay [8], in assay [9], in assay [10], in [11] and in assay [20]. The result in assay [12], in assay [13], in [14], in assay [15], in [16] and in [17] was inactive. The molecule was classed as inactive in [18].
Take `CCCOCCOCCOCCO`: the result in [1], in [2], in assay [3], in assay [4], in assay [5] and in assay [6] was inactive. Also, the result in assay [7], in [8], in assay [9], in assay [10], in assay [11] and in assay [20] was inactive. Also, the result in assay [12], in [13], in [14], in assay [15], in [16] and in assay [17] was inactive. Moreover, the call in [18] was inactive.
Turning to `CCOC(F)(F)C(F)(F)C(F)(F)C(F)(F)F`, the molecule was classed as inactive in assay [1], in [2], in assay [3], in assay [4], in assay [5] and in assay [6]. The molecule was classed as inactive in [7], in assay [8], in assay [9], in [10], in assay [11] and in [20]. The molecule was called inactive in assay [12], in assay [13], in assay [14], in [16], in assay [17] and in [18].
On to `CCCCCCCCCCCCCCCCCC#N`, for which the call in [1], in [2], in [3], in [4], in assay [5] and in assay [6] was inactive. Moreover, the molecule was called inactive in assay [7], in [19], in assay [9], in assay [10], in [11] and in [20]. Also, the outcome in assay [12], in assay [13], in assay [14], in assay [15], in assay [17] and in [18] was inactive.
With `CC1(C)S[C@@H]2[C@H](NC(=O)COc3ccccc3)C(=O)N2[C@H]1C(=O)O`, the call in [1], in [2], in assay [3], in [4], in assay [5] and in [6] was inactive. The molecule was classed as inactive in [7], in assay [19], in assay [9], in assay [10], in [11] and in assay [20]. Also, the molecule was classed as inactive in assay [12], in [13], in assay [14], in [16], in [17] and in [18].
